Laboratory results published in PubChem BioAssay (Tox21).
Where “and” joins values, the source holds several entries; their conditions need not be identical. Equal values may be shown once. Inconclusive results are not listed. Values without a mark were called inactive. Calls of active or inactive are those of the source. The call rests on the fitted dose curve; in most records, active means well fitted inhibition curve with a large enough effect in the repeat runs; inconclusive means weak or mixed curves; inactive means no such curve, though single readings can be large or run the other way.

target: Cytochrome P450 2C19 (Homo sapiens) (UniProt P33261); assay: Cytochrome P450 Family 2 Subfamily C Member 19 (CYP2C19) small molecule antagonists: luciferase reporter qHTS assay (AID 1671197); details: P450-Glo CYP2C19 enzyme, luciferin luminescence, 1 h; series mostly up to 115 µM; further: nearly all actives have a fitted effect of over 65% in size
Sequence (P33261 whole entry, looked up): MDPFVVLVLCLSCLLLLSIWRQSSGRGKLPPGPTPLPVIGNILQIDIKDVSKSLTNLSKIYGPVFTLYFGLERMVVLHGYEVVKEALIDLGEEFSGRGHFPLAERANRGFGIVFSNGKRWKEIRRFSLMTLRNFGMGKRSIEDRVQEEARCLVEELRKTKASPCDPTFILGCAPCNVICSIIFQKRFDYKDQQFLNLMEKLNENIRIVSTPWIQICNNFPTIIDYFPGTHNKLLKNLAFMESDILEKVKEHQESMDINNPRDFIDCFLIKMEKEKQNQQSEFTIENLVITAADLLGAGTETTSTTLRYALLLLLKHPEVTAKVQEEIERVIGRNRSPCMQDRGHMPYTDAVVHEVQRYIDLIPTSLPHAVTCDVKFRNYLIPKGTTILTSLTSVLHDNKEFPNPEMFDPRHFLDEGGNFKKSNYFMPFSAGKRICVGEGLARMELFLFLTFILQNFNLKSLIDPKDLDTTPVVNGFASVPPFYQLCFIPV
Summary of the method: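 Relative luminescence units recorded 20 min after the detection reagent stopped a 1 h, 37C CYP2C19 reaction on proluciferin substrate, which was started by NADPH regeneration following 10 min room-temperature compound preincubation; ketoconazole positive control.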
On the % scale 0 is the no-effect control and ±100 the full control effect; potency means the concentration at half of the fitted maximal effect.

Row | SMILES | Potency | activity change, negative = inhibition
1 | c1ccc2c(c1)OCC(C1=NCCN1)O2 (centres undefined) | inactive | 
2 | CC(C)CCCCCOC(=O)c1ccccc1C(=O)OCCCCCC(C)C | 39.5 µM (active) | 
3 | CC(C)CC(C)N (centres undefined) | inactive | 
4 | CN(CCCC(O)c1cccnc1)N=O (centres undefined) | inactive | 
5 | CC(C)N1C(=O)N(c2ccccc2)CSC1=NC(C)(C)C | 7.1 µM (active) | 
6 | CCCCCCCCCCBr | inactive | 
7 | Nc1ccc(Sc2ccc(N)cc2)cc1 | 5.03 µM (active) | 
8 | N#CCCO | inactive | 
9 | Oc1ccc(C(c2ccc(O)cc2)(C(F)(F)F)C(F)(F)F)cc1 | 5 µM (active) and 2.83 µM (active) | 
10 | Brc1c(Br)c(Br)c(Oc2c(Br)c(Br)c(Br)c(Br)c2Br)c(Br)c1Br |  | 12.5% [at 23.6 µM]
11 | CN(C)S(=O)(=O)N(SC(F)(Cl)Cl)c1ccccc1 | 11.2 µM (active) | 
12 | Nc1ccc(Cc2ccc(N)c(Cl)c2)cc1Cl | 6.86 µM (active) | 
13 | CCC(C)c1cc([N+](=O)[O-])cc([N+](=O)[O-])c1OC(=O)C=C(C)C (centres undefined) | 35.6 µM (active) | 
14 | COc1ccc(N)cc1N | 732 nM (active) and 3.83 µM (active) | 
15 | S=C=Nc1cccc2ccccc12 | 2.8 µM (active) | 
16 | Nc1ccc(Cl)cc1C(=O)c1ccccc1 | 15.9 µM (active) | 
17 | CC(=[OH+])/C=C(/C)[O-].CC(=[OH+])/C=C(\C)[O-].CC(=[OH+])/C=C(\C)[O-].[Al] | inactive | 
18 | O=C1C=CC(=O)c2ccccc21 | 14.2 µM (active) | 
19 | S=C(SSC(=S)N1CCCCC1)N1CCCCC1 | 6.92 µM (active) | 
20 | CCCCOP(=O)(CCCC)OCCCC | 11.2 µM (active) | 
21 | Nc1ccc([N+](=O)[O-])cc1Cl | inactive | 
22 | O=C/C(Cl)=C(/Cl)C(=O)O | inactive | 
23 | [Cl][Sb]([Cl])[Cl] | inactive | 
24 | CCCCCCCCCBr | inactive | 
25 | CCOCn1c(-c2ccc(Cl)cc2)c(C#N)c(Br)c1C(F)(F)F | 4.48 µM (active) | 
26 | CC1(C)[C@H](C(=O)O[C@H](C#N)c2cccc(Oc3ccccc3)c2)[C@@H]1/C=C(\Cl)C(F)(F)F | 5.86 µM (active) and 7.1 µM (active) | 
27 | Clc1ccc(CCC(Cn2ccnc2)Sc2c(Cl)cccc2Cl)cc1 (centres undefined) | 0.0347 µM (active) | 
28 | C[C@@H]1O[C@@H](O[C@H]2C[C@@H](O)[C@]3(CO)[C@H]4[C@H](O)C[C@]5(C)[C@@H](C6=CC(=O)OC6)CC[C@]5(O)[C@@H]4CC[C@]3(O)C2)[C@H](O)[C@H](O)[C@H]1O | inactive | 
29 | CC(C)Oc1cccc(NC(=O)c2ccccc2C(F)(F)F)c1 | 3.99 µM (active) | 

target: Cytochrome P450 2C9 (Homo sapiens) (UniProt P11712); assay: Cytochrome P450 Family 2 Subfamily C Member 9 (CYP2C9) small molecule antagonists: luciferase reporter qHTS assay (AID 1671198); details: P450-Glo CYP2C9 enzyme assay, luciferin luminescence; series mostly up to 115 µM; further: nearly all actives have a fitted effect of over 50% in size
Sequence (P11712 whole entry, looked up): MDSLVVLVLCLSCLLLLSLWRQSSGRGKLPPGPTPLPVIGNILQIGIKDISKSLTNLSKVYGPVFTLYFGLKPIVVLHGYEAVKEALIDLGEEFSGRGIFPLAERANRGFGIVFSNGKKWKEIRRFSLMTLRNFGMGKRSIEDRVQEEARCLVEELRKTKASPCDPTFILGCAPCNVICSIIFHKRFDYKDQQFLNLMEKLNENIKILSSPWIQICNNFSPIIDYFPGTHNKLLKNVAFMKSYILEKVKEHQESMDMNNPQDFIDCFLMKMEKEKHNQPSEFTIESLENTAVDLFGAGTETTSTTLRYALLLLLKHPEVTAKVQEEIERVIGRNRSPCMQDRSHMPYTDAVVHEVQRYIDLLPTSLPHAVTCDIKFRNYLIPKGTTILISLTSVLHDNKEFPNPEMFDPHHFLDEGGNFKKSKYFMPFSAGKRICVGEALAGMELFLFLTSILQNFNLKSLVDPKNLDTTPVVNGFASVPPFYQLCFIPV
Summary of the method: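 Enzyme-substrate mix preincubated with compound 10 min at room temperature; reaction started with NADPH regeneration solution, 1 h 37C. Luminescent luciferin product read after 20 min detection reagent.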

Row | SMILES | Potency | activity change, negative = inhibition
30 | c1ccc2c(c1)OCC(C1=NCCN1)O2 (centres undefined) | inactive | 
31 | CC(C)CCCCCOC(=O)c1ccccc1C(=O)OCCCCCC(C)C | 12.5 µM (active) | 
32 | CC(C)CC(C)N (centres undefined) | inactive | 
33 | CC(C)CBr | inactive | 
34 | CCOC(=O)c1ccccc1S(=O)(=O)NC(=O)Nc1nc(Cl)cc(OC)n1 | inactive | 
35 | Cn1cc(C2=C(c3cn(C4CCN(Cc5ccccn5)CC4)c4ccccc34)C(=O)NC2=O)c2ccccc21 | 3.09 µM (active) | 
36 | CN(CCCC(O)c1cccnc1)N=O (centres undefined) | inactive | 
37 | CC(C)N1C(=O)N(c2ccccc2)CSC1=NC(C)(C)C | 6.33 µM (active) | 
38 | CCCCCCCCCCBr | inactive | 
39 | Nc1ccc(Sc2ccc(N)cc2)cc1 | 1.23 µM (active) | 
40 | Oc1ccc(C(c2ccc(O)cc2)(C(F)(F)F)C(F)(F)F)cc1 | 3.16 µM (active) and 2 µM (active) | 
41 | Brc1c(Br)c(Br)c(Oc2c(Br)c(Br)c(Br)c(Br)c2Br)c(Br)c1Br |  | -7.81% [at 23.6 µM]
42 | CN(C)S(=O)(=O)N(SC(F)(Cl)Cl)c1ccccc1 | 3.56 µM (active) | 
43 | Nc1ccc(Cc2ccc(N)c(Cl)c2)cc1Cl | 61.2 µM (active) | 
44 | CCC(C)c1cc([N+](=O)[O-])cc([N+](=O)[O-])c1OC(=O)C=C(C)C (centres undefined) | 35.6 µM (active) | 
45 | COc1ccc(N)cc1N | 41.2 µM (active) and 24.2 µM (active) | 
46 | S=C=Nc1cccc2ccccc12 | 4.98 µM (active) | 
47 | Nc1ccc(Cl)cc1C(=O)c1ccccc1 | 39.9 µM (active) | 
48 | CC(=[OH+])/C=C(/C)[O-].CC(=[OH+])/C=C(\C)[O-].CC(=[OH+])/C=C(\C)[O-].[Al] | inactive | 
49 | O=c1c(C2CC(c3ccc(-c4ccc(Br)cc4)cc3)Cc3ccccc32)c(O)sc2ccccc12 (centres undefined) | 5.49 µM (active) | 
50 | O=C1C=CC(=O)c2ccccc21 | 11.2 µM (active) | 
51 | CCCCOP(=O)(CCCC)OCCCC | 31.7 µM (active) | 
52 | Nc1ccc([N+](=O)[O-])cc1Cl | inactive | 
53 | O=C/C(Cl)=C(/Cl)C(=O)O | inactive | 
54 | [Cl][Sb]([Cl])[Cl] | inactive | 
55 | CCCCCCCCCBr | inactive | 
56 | CC(C)(C)C(O)C(Oc1ccc(-c2ccccc2)cc1)n1cncn1 (centres undefined) | 10 µM (active) | 
57 | CCOCn1c(-c2ccc(Cl)cc2)c(C#N)c(Br)c1C(F)(F)F | 8.94 µM (active) | 
58 | Clc1ccc(CCC(Cn2ccnc2)Sc2c(Cl)cccc2Cl)cc1 (centres undefined) | 0.0871 µM (active) | 
59 | CC(C)Oc1cccc(NC(=O)c2ccccc2C(F)(F)F)c1 | 13 µM (active) | 
